Measured values from PubChem BioAssay (EPA / NIEHS).
Records with an inconclusive call do not appear. Active and inactive are the calls of the source. Rule for the calls, unless noted: active = hit-call score of the fitted dose curve at least 0.9, where 1 is the maximum; inconclusive = response in the unintended direction; inactive = score below 0.9.

Experiments:
[1] = ATG_NRF2_ARE_CIS: Attagene CIS-FACTORIAL HepG2 Assay for human Nuclear Factor Erythroid 2 Related Factor 2 (NFR2) response to Antioxidant Response Elements (ARE) (AID 2282992; active = hit-call score of the fitted dose curve at least 0.9, where 1 is the maximum; inactive = score below 0.9;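 for AC50: reporter mRNA level measured by RT-PCR and capillary electrophoresis fluorescence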); conditions: HepG2 Attagene ARE/NRF2 reporter, transcription factor activity; actives raise or lower the signal
Method in brief: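 Multiplexed reporter mRNA profiling in HepG2 after a 24 h chemical exposure. Curves fitted in both directions relative to DMSO negative control.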

[2] = ATG_Oct_MLP_CIS: Attagene CIS-FACTORIAL HepG2 Assay for human Octamer-Binding Transcription Factor (Oct) (AID 2282993; active = hit-call score of the fitted dose curve at least 0.9, where 1 is the maximum; inactive = score below 0.9); conditions: HepG2 Attagene cis-factorial Oct reporter, mRNA; actives raise or lower the signal
Method in brief: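 HepG2, transient MRTU transfection, cis promoter elements; 24 h dosing; RT-PCR/CE fluorescence read-out of reporter mRNA; fit both directions vs DMSO.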

[3] = target: Cellular tumor antigen p53 (Homo sapiens) (UniProt P04637); test: ATG_p53_CIS: Attagene CIS-FACTORIAL HepG2 Assay for human p53 Transcription Factor (AID 2282994; active = hit-call score of the fitted dose curve at least 0.9, where 1 is the maximum; inactive = score below 0.9); conditions: HepG2 p53 cis-element reporter, Attagene mRNA; actives raise or lower the signal
Method in brief: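 Multiplexed reporter mRNA assay in human HepG2 liver cells; cis-regulated units report endogenous factor activity. Values come from bidirectional curve fitting against DMSO negative control after 24 h treatment.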

[4] = target: human Peroxisome Proliferator-activated Receptor alpha (PPARa), PPARA (gene 5465) (UniProt Q07869); test: ATG_PPARa_TRANS: Attagene TRANS-FACTORIAL HepG2 Assay for human Peroxisome Proliferator-activated Receptor alpha (PPARa) (AID 2283001);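 for AC50: potency for gain of reporter signal over DMSO so agonist or activator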
Method in brief: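 Reporter transcripts from GAL4-UAS units in transfected HepG2 were quantified 24 h after dosing. Detection used reverse transcription, PCR, fluorescent primer extension and capillary electrophoresis, with DMSO as baseline.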

[5] = target: human RAR-related Orphan Receptor beta (RORb), RORB (gene 6096) (UniProt Q92753); test: ATG_RORb_TRANS: Attagene TRANS-FACTORIAL HepG2 Assay for human RAR-related Orphan Receptor beta (RORb) (AID 2283010)
Method in brief: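 HepG2 cells were transiently transfected with multiplexed GAL4-UAS reporter units expressing chimeric nuclear receptor–GAL4 proteins, then dosed for 24 h. Reporter mRNA was quantified by RT-PCR with fluorescent labelling and capillary electrophoresis; gain of signal was fitted relative to DMSO.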

[6] = target: human Retinoid X Receptor beta (RXRb), RXRB (gene 6257) (UniProt P28702); test: ATG_RXRb_TRANS: Attagene TRANS-FACTORIAL HepG2 Assay for human Retinoid X Receptor beta (RXRb) (AID 2283013)
Method in brief: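 HepG2 cells transiently transfected with multiplexed reporter units driven by GAL4-UAS and exogenous chimeric NR-Gal4 proteins; treated 24 h. Reporter mRNA measured by RT-PCR, 6-FAM labelling and capillary electrophoresis; gain-of-signal fitted versus DMSO baseline.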

[7] = target: Nuclear receptor subfamily 1 group I member 2 (Homo sapiens) (UniProt O75469); test: ATG_PXR_TRANS: Attagene TRANS-FACTORIAL HepG2 Assay for human Pregnane X Receptor (PXR) (AID 2283008)
Method in brief: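 Measures mRNA induction of a GAL4-UAS-driven reporter in human HepG2 cells transiently expressing PXR fused to Gal4, following 24 h treatment. DMSO served as negative control and baseline.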

[8] = target: human RAR-related Orphan Receptor gamma (RORg), RORC (gene 6097) (UniProt P51449); test: ATG_RORg_TRANS: Attagene TRANS-FACTORIAL HepG2 Assay for human RAR-related Orphan Receptor gamma (RORg) (AID 2283011)
Method in brief: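 Transient MRTU transfection of HepG2 (TRANS format, exogenous NR-Gal4 chimera). 24 h dosing. Total RNA → oligo(dT) RT → PCR → 6-FAM labelling → HpaI cut → CE. Gain vs DMSO.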

[9] = target: Retinoic acid receptor RXR-alpha (Homo sapiens) (UniProt P19793); test: ATG_RXRa_TRANS: Attagene TRANS-FACTORIAL HepG2 Assay for human Retinoid X Receptor alpha (RXRa) (AID 2283012)
Method in brief: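 HepG2 cells transiently transfected with multiplexed GAL4-UAS reporter units and chimeric NR-GAL4 fusions, dosed 24 h. Reporter mRNA measured by RT-PCR, FAM labelling, HpaI digestion and capillary electrophoresis; gain-of-signal fitted relative to DMSO baseline.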

[10] = target: human Peroxisome Proliferator-activated Receptor delta (PPARd), PPARD (gene 5467) (UniProt Q03181); test: ATG_PPARd_TRANS: Attagene TRANS-FACTORIAL HepG2 Assay for human Peroxisome Proliferator-activated Receptor delta (PPARd) (AID 2283002)
Method in brief: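 Transient HepG2 transfection (multiple GAL4-UAS RTUs, chimeric receptor-Gal4); 24 h dosing; total RNA → oligo(dT) RT → PCR → 6-FAM primer extension → HpaI cut → CE. Positive direction vs DMSO.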

[11] = target: Peroxisome proliferator-activated receptor gamma (Homo sapiens) (UniProt P37231); test: ATG_PPARg_TRANS: Attagene TRANS-FACTORIAL HepG2 Assay for human Peroxisome Proliferator-activated Receptor-gamma (PPARg) (AID 2283007)
Method in brief: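 Read-out: reporter mRNA induction, detected by fluorescence after RT-PCR and capillary electrophoresis. Transiently transfected human HepG2 liver cells carrying a chimeric NR-Gal4 construct were dosed for 24 h; activity was fitted upward relative to DMSO.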

[12] = target: human Retinoic Acid Receptor beta (RARb), RARB (gene 5915) (UniProt P10826); test: ATG_RARb_TRANS: Attagene TRANS-FACTORIAL HepG2 Assay for human Retinoic Acid Receptor beta (AID 2283004)
Method in brief: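 Readout is reporter mRNA induction: RNA reverse-transcribed, PCR-amplified, FAM-labelled, HpaI-cut and resolved by capillary electrophoresis. Transiently transfected HepG2 cells carrying exogenous NR–Gal4 chimeras were dosed for 24 h; activity fitted upward relative to DMSO.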

[13] = target: Retinoic acid receptor alpha (Homo sapiens) (UniProt P10276); test: ATG_RARa_TRANS: Attagene TRANS-FACTORIAL HepG2 Assay for human Retinoic Acid Receptor alpha (RARa) (AID 2283005)
Method in brief: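 Reporter transcripts, measured by RT-PCR with fluorescent labeling and capillary electrophoresis after 24 h dosing, reflect activity of an exogenous human RARa–GAL4 fusion in transiently transfected HepG2. Fitted for increase relative to DMSO.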

[14] = target: human Retinoic Acid Receptor gamma (RARg), RARG (gene 5916) (UniProt P13631); test: ATG_RARg_TRANS: Attagene TRANS-FACTORIAL HepG2 Assay for human Retinoic Acid Receptor gamma (RARg) (AID 2283009)
Method in brief: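 HepG2 cells transiently transfected with multiplexed reporter units expressing chimeric RARg-GAL4 and GAL4-UAS-driven reporters; 24 h compound exposure. Reporter mRNA quantified by RT-PCR with fluorescent labelling and capillary electrophoresis; gain-of-signal fitted relative to DMSO baseline.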

Chain of human Retinoid X Receptor beta (RXRb), RXRB (gene 6257) (P28702 whole entry, looked up, the tested form may be a part): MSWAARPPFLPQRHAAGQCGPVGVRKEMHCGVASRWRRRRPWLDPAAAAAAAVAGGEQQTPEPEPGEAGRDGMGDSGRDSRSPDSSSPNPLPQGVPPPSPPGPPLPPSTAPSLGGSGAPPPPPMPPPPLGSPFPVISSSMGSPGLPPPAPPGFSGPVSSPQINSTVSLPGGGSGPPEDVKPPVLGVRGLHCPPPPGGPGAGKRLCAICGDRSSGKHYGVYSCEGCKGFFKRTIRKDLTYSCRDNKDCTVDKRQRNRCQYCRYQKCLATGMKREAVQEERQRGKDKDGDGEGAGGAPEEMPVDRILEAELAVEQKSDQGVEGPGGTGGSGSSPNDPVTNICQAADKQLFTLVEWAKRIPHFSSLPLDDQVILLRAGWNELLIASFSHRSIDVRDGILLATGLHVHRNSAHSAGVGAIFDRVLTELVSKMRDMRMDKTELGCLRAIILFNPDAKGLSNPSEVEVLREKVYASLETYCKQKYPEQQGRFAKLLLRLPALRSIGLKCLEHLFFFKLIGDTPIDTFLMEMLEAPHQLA
Chain of human Peroxisome Proliferator-activated Receptor alpha (PPARa), PPARA (gene 5465) (Q07869 whole entry, looked up, the tested form may be a part): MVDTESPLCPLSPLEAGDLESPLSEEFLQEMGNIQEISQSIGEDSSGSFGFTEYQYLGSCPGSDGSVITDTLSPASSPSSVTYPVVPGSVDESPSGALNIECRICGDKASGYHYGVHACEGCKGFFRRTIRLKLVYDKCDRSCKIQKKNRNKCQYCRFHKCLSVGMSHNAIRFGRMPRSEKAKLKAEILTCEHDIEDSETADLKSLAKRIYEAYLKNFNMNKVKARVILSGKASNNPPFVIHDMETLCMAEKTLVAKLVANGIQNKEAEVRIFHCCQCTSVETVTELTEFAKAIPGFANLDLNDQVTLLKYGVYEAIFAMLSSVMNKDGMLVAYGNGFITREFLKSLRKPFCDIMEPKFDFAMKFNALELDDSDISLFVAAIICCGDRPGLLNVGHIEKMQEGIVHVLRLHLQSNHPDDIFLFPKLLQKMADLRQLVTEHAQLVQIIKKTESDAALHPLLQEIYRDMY
Chain of human Peroxisome Proliferator-activated Receptor delta (PPARd), PPARD (gene 5467) (Q03181 whole entry, looked up, the tested form may be a part): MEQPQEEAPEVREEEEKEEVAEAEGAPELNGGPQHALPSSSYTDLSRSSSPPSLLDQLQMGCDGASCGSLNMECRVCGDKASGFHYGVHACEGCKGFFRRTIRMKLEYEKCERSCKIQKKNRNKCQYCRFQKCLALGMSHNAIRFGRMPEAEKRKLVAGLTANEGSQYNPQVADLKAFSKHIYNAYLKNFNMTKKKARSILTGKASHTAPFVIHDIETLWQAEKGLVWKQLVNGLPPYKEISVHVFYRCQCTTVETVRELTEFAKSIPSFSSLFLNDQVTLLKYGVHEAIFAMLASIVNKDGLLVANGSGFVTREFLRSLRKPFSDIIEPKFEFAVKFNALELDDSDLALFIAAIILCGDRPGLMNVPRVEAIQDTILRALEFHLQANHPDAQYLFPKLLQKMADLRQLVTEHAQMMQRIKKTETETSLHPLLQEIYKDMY
Chain of Nuclear receptor subfamily 1 group I member 2 (Homo sapiens) (O75469 whole entry, looked up, the tested form may be a part): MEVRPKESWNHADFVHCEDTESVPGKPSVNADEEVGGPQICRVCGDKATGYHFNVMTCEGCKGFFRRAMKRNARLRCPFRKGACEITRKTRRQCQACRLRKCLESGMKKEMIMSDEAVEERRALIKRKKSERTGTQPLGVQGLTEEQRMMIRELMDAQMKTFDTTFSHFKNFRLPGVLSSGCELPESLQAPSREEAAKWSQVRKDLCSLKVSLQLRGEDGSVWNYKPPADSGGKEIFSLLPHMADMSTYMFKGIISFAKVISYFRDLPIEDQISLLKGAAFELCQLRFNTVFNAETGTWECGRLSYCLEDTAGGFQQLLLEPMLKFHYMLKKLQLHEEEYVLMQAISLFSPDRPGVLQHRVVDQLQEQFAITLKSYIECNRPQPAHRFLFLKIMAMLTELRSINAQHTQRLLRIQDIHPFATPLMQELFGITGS
Chain of human RAR-related Orphan Receptor beta (RORb), RORB (gene 6096) (Q92753 whole entry, looked up, the tested form may be a part): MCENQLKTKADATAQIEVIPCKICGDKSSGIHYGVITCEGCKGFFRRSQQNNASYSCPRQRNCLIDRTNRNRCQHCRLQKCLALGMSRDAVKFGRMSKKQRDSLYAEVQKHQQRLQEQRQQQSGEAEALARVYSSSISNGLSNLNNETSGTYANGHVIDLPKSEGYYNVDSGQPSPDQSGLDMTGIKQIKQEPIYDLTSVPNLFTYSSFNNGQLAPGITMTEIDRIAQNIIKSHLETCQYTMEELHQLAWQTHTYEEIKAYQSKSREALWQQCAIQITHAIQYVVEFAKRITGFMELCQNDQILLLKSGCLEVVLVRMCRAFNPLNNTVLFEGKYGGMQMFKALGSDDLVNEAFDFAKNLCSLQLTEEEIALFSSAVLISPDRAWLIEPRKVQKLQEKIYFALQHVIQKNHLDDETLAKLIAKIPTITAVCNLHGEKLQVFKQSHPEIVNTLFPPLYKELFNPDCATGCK
Chain of Cellular tumor antigen p53 (Homo sapiens) (P04637 whole entry, looked up): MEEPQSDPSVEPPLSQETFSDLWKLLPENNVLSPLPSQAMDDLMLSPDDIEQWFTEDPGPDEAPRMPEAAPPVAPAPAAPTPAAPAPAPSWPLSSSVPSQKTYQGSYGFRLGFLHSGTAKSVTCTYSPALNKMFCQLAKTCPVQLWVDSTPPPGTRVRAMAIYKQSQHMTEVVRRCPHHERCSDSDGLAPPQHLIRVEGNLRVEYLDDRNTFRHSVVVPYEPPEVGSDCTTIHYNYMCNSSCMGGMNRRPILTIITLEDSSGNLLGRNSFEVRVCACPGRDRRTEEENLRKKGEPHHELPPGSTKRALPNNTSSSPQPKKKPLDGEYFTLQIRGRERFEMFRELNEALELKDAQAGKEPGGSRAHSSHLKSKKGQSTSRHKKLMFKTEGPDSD
Chain of Peroxisome proliferator-activated receptor gamma (Homo sapiens) (P37231 whole entry, looked up, the tested form may be a part): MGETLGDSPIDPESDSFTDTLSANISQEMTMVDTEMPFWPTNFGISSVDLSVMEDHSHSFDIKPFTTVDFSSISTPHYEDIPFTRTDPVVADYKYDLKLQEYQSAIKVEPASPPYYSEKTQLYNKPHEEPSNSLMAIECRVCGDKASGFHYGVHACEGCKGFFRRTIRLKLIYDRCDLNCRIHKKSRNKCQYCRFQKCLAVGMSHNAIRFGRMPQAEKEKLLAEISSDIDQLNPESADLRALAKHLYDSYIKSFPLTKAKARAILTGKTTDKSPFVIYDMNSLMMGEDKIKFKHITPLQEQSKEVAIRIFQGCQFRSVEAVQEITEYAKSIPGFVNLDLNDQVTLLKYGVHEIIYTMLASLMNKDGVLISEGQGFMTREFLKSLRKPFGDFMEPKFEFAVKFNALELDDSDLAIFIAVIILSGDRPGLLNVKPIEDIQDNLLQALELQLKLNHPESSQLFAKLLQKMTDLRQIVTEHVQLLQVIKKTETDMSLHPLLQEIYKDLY
Chain of Retinoic acid receptor RXR-alpha (Homo sapiens) (P19793 whole entry, looked up, the tested form may be a part): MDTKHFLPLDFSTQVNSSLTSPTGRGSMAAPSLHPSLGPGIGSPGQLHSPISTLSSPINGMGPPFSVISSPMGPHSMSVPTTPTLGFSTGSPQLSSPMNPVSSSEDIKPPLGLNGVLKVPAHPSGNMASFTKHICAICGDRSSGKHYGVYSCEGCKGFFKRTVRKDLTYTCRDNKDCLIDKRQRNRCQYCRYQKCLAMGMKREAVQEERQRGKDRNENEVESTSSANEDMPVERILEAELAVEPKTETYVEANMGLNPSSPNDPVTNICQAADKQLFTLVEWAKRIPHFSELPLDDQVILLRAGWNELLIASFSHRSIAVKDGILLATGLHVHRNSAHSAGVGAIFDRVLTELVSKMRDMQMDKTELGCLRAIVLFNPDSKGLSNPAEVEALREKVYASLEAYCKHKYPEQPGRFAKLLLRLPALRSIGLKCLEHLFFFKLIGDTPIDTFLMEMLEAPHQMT
Chain of human RAR-related Orphan Receptor gamma (RORg), RORC (gene 6097) (P51449 whole entry, looked up, the tested form may be a part): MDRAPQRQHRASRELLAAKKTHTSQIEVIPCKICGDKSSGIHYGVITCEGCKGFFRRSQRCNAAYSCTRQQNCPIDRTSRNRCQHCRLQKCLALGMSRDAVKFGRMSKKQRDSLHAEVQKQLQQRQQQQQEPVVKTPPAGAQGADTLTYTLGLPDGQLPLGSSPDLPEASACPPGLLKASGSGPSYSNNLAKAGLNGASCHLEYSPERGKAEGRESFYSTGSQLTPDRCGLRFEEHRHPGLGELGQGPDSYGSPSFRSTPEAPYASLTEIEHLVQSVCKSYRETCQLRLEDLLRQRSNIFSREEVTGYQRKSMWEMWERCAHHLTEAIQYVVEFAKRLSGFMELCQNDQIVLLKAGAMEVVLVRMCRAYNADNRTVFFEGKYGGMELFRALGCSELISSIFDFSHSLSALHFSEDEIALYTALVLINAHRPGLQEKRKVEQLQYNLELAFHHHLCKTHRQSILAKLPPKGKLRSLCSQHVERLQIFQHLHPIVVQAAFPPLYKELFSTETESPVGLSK
Chain of human Retinoic Acid Receptor beta (RARb), RARB (gene 5915) (P10826 whole entry, looked up, the tested form may be a part): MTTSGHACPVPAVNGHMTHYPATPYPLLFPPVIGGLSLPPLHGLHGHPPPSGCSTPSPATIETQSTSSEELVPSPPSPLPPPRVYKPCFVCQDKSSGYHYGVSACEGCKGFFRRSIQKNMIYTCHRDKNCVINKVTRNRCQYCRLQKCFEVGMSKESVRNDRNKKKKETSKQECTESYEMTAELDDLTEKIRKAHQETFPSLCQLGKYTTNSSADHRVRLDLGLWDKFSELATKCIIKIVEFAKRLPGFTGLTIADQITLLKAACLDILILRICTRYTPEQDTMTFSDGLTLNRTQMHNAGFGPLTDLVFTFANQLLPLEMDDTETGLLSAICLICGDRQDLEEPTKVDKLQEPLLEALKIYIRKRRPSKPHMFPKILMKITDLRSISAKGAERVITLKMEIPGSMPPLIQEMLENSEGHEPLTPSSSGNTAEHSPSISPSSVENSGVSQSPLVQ

In the case of CNC(=O)O/N=C/C(C)(C)S(C)(=O)=O, the outcome [1] is reported as “inactive”, the outcome [2] is reported as “inactive” and the outcome [3] is reported as “inactive”. For the same molecule, the outcome [4] was “inactive”, the outcome [5] was “inactive” and the outcome [6] was “inactive”.
For Brc1ccc(Oc2c(Br)cc(Br)cc2Br)c(Br)c1, the outcome [1] was “inactive”, the outcome [2] was “inactive” and the outcome [3] was “inactive”. For the same molecule, the outcome [4] was “inactive”, the outcome [7] was “inactive” and the outcome [5] was “inactive”. The outcome [8] was “inactive”, the outcome [9] was “inactive” and the outcome [6] was “inactive”.
In the case of CC(=O)C(F)(F)C(F)(F)F, the outcome [1] is reported as “inactive”, the outcome [2] is reported as “inactive” and the outcome [3] is reported as “inactive”. For the same molecule, the outcome [10] was “inactive”, the outcome [11] was “inactive” and the outcome [7] was “inactive”. The outcome [9] was “inactive” and the outcome [6] was “inactive”.
With CCOP(=S)(OCC)SCSc1cc(Cl)ccc1Cl the outcome [1] was “inactive”, the outcome [2] was “inactive” and the outcome [3] was “inactive”. The outcome [4] was “inactive”, the outcome [11] was “inactive” and the outcome [8] was “inactive”. The AC50 [6] was 25.5 µM (active).
For CC(=Cc1ccccc1)[N+](=O)[O-], the AC50 [1] was 2.61 µM (active), the outcome [2] was “inactive” and the AC50 [3] was 18 µM (active). The AC50 [4] was 11.1 µM (active), the outcome [5] was “inactive” and the AC50 [6] was 17.3 µM (active).
For CCCCOP(=O)(CCCC)OCCCC, the outcome [1] was “inactive”, the outcome [2] was “inactive” and the outcome [3] was “inactive”. For the same molecule, the outcome [10] was “inactive”, the outcome [12] was “inactive” and the AC50 [7] was 8.52 µM (active). For the same molecule, the outcome [5] was “inactive” and the outcome [9] was “inactive”.
For CCOP(=S)(OCC)O/N=C(\C#N)c1ccccc1, the AC50 [1] was 27.7 µM (active), the outcome [2] was “inactive” and the outcome [3] was “inactive”. For the same molecule, the outcome [10] was “inactive”, the AC50 [11] was 10.6 µM (active) and the AC50 [7] was 1.54 µM (active). For the same molecule, the outcome [9] was “inactive” and the AC50 [6] was 27.5 µM (active).
With Cc1ccc(CCl)cc1 the outcome [1] was “inactive”, the outcome [2] was “inactive” and the outcome [3] was “inactive”. The outcome [4] was “inactive”, the outcome [11] was “inactive” and the outcome [8] was “inactive”.
For C=CCOC(N)=O, the outcome [1] was “inactive”, the outcome [2] was “inactive” and the outcome [3] was “inactive”. The outcome [10] was “inactive”, the outcome [12] was “inactive” and the outcome [13] was “inactive”. For the same molecule, the outcome [11] was “inactive”, the outcome [14] was “inactive” and the outcome [8] was “inactive”.
For C=CC(=O)NC(C)(C)CC(C)=O, the outcome [1] was “inactive”, the outcome [2] was “inactive” and the outcome [3] was “inactive”. For the same molecule, the outcome [4] was “inactive”, the outcome [7] was “inactive” and the outcome [5] was “inactive”. The outcome [8] was “inactive”.
For BrCc1ccc(Br)cc1, the outcome [1] was “inactive”, the outcome [2] was “inactive” and the outcome [3] was “inactive”. For the same molecule, the outcome [10] was “inactive”, the outcome [11] was “inactive” and the outcome [7] was “inactive”. For the same molecule, the outcome [8] was “inactive” and the outcome [9] was “inactive”.
